± gives the standard deviation of the averaged measurements. Over roughly 25,000 sequences, “ln(normalized median fluorescence intensity)” has its median near 8.6; the highest 2% begin near 10. Many of the other results were omitted from the sample, so the highest values are more common in it than they were.
test system: PfAP2-EXP AP2 domain (GST-tagged); assay: gcPBM binding intensity (ln(normalized median fluorescence intensity)); higher = stronger DNA binding
In short: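 Binding intensity values are the highest Masliner-normalised natural-log median intensity among replicate spots of either probe orientation. The binding step lasted 1 h in 1× PBS with 1% milk, 0.2 mg/ml BSA, 0.5% salmon testes DNA and 0.03% Triton X-100, using GST-tagged P. falciparum DNA-binding domains expressed in E. coli on an Agilent 4 × 180k array of primer-extended double-stranded 36-bp intergenic genomic probes plus negative controls. Alexa488 anti-GST antibody and a 488 nm scan detected bound protein.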

| Sequence | gcPBM binding intensity (ln) |
| --- | --- |
| TTTCAAAAATGAGTTACACACACACCGATATATATA [CACACA_site5263] | 8.79 ± 0.61 |
| AATATATAAACACGTACACACACATATATGTATATA [CACACA_site9168] | 8.73 ± 0.43 |
| TATACACCCGGACACACACACATATATATATATATA [CACACA_site5030] | 10.1 ± 0.54 |
| TCTTTATTATTCGCCACACACATATATATATATATA [CACACA_site3077] | 10.2 ± 0.43 |
| TATATATATATATGGGGTACAAATGGTCAGTATTAT [XGTACX_site1223] | 10.2 ± 0.21 |
| GAAAAAAAAAAAAATACACACAAATTGGTATATAAT [CACACA_site4369] | 8.41 ± 0.39 |
| TATATATATATAAAGGTGCATATCTTTACGTATGTC [GTGCAC_site9665] | 9.99 ± 0.11 |
| TATTTTCCATGAGGTAGTACACATTAAAAAATCGTT [XGTACX_site6887] | 8.44 ± 0.29 |
| GTAAGAAACAGACACACACACATATATATATATATA [CACACA_site794] | 10.2 ± 0.24 |
| TGATGAAAATTTTTCTGTACAAAAAGTATGAAGGTA [XGTACX_site8901] | 8.88 ± 0.38 |
| AAATTAAAATATATATGTACATATATATATATATAT [XGTACX_site7844] | 10 ± 0.42 |
| ATATATATATATATGTGTACATATTTTTTTGAAGTG [XGTACX_site248] | 10.1 ± 0.29 |
| AAAAAAGATAATTATGCACACACACCCACCCACCCA [CACACA_site8825] | 9.57 ± 0.41 |
| TACATTCTAATAATTGCACACTGGTTATTAAAAGGA [CACACA_site1614] | 8.4 ± 0.29 |
| AAATAAAAAGGGTGCACACAAAAATATATATATATA [CACACA_site1728] | 10.5 ± 0.6 |
| AGAAATAAGAAATATACACACATATAAATATAAATA [CACACA_site7342] | 8.52 ± 0.55 |
| TATATATATATATATACATGCATATTTTTTATTTTT [TGCATGCA_site464] | 10.3 ± 0.31 |
| CACAAATATATACATACACACATATATACACATATA [CACACA_site8024] | 8.47 ± 0.34 |
| ATTATATAGAATTGTACATGCGAATTGTATAACGAT [TGCATGCA_site125] | 9.31 ± 0.57 |
| TGAATATTTCTATATACACACATATATATATATATA [CACACA_site3451] | 10.3 ± 0.12 |
| TTGTTTAACTTGTTAAATATAATGTATCTGTGGATA [GTGCAC_negctrl_site108] | 8.12 ± 0.4 |

| Sequence | gcPBM binding intensity (ln) |
| --- | --- |
| TTTTTTTTTTTTTTTGCACACAGGGTGTAGGACAAG [CACACA_site2842] | 8.6 |
| ATTAGCTACAAACAAAGGCTACCTATAGCAAGAGGG [GTGCAC_negctrl_site33] | 8.84 ± 0.39 |
| TAAATATGTATAAATTGTACAAAATATATGAATAGT [XGTACX_site5659] | 8.94 ± 0.29 |
| TTATATTATTTTTATACATGCATTTCTATATATTTT [TGCATGCA_site164] | 9.2 ± 0.3 |
| GACATAGTATTAAGTTGTACATATATAAAAATAAAT [XGTACX_site1583] | 8.65 ± 0.32 |
| AGTATACAGATATATACACACATATATATATATATA [CACACA_site4323] | 10 ± 0.41 |
| AGTATACACAGACACACACACACATATATATATATA [CACACA_site8510] | 10.2 ± 0.23 |
| ATAAAAAAAAAAAAAAAATATATATATATATATATA [XGTACX_negctrl_site424] | 10.2 ± 0.32 |
| TTTTATTATATATATTGTACATATATTTTTATTTTT [XGTACX_site1564] | 8.62 ± 0.33 |
| TATATACATAAACACACACACACATATATATATATA [CACACA_site8707] | 10.2 ± 0.29 |
| TATTGTTATGTCGTTATTAACTTTCTTTAATTAATT [CACACA_negctrl_site174] | 8.95 ± 0.29 |
| TACATATATTATTGCACACATATAAAATACCCCCAA [CACACA_site3895] | 9.55 ± 0.52 |
| ATATATATATATATATGTACATATATATATGTATAT [XGTACX_site3959] | 10.2 ± 0.33 |
| GGATTTATTATATATACACACATACAGATATATATA [CACACA_site5222] | 8.48 ± 0.3 |
| TCTTTTAAACAGTACACACACACATATATATATATA [CACACA_site924] | 10.3 ± 0.22 |
| AATCCACAAAGACACACACACACATATATATATATA [CACACA_site1269] | 10.2 ± 0.35 |
| TATAAAATAAATAACAAAAAAAATAAAATAAAAATA [TGCATGCA_negctrl_site297] | 8.47 ± 0.47 |
| ACTATAAATATATACACATGCGCACACACAAGTGGG [TGCATGCA_site432] | 8.77 ± 0.39 |
| AATACACAAATATATTGTACATATATATATATATAT [XGTACX_site2440] | 9.85 ± 0.34 |
| AAAAATTAACAAAAGGTGCAAACAAATAGTGGTTTT [GTGCAC_site9998] | 8.865 ± 0.049 |
| TTTGTAATAACATATGCATGTTCAAAAAATAAAATA [TGCATGCA_site817] | 8.4 ± 0.36 |

| Sequence | gcPBM binding intensity (ln) |
| --- | --- |
| CACAAGAAAATTCACACACACACATATATATATATA [CACACA_site3880] | 10.1 ± 0.27 |
| AACATATTTATGATGTGTACCTACATAATAGAATTT [XGTACX_site141] | 8.38 ± 0.32 |
| ATTTATATTTTATATACACACATGAACTTATATGGA [CACACA_site3167] | 8.37 ± 0.41 |
| TTCATTATTATTAACATACACACGTGTTATATACAC [CACACA_site4112] | 8.66 ± 0.41 |
| CATGTATTTTATATTACACACTAATATTATAGATAT [CACACA_site6819] | 8.27 ± 0.28 |
| TTATTAAATGAAAAATGTACATATAAATGATTATAT [XGTACX_site2788] | 8.51 ± 0.25 |
| TTCAAAAGATATATCGTGCACATATATATGATGAAA | 9.35 ± 0.62 |
| ATACAATGATATATACATATATATATATATATATAT [TGCATGCA_negctrl_site359] | 10.2 ± 0.49 |
| ACATGTACAGAAATTTATATATATATATATATATAT [CACACA_negctrl_site1584] | 10.3 ± 0.33 |
| AAAATATATATAAATGCATGCATAATGAAATATATA [TGCATGCA_site39] | 9.95 ± 0.21 |
| AAGAATATTATAAACACACACTTTATAAAGAATTAT [CACACA_site4241] | 8.51 ± 0.52 |
| TTTAAGATTTTGTAATGTACATATATACATATATAT [XGTACX_site399] | 8.45 ± 0.33 |
| TGAACTTACTTGGACATACACACATATATATATATA [CACACA_site2977] | 10.2 ± 0.27 |
| ATATATATATATATGTGTACTTATATATTTAAAAAA [XGTACX_site1761] | 10 ± 0.27 |
| ATATATATATATATATGTACATATATTTATTTATTG [XGTACX_site6267] | 10.2 ± 0.3 |
| TATATGACAAGATAAAGTACAAATTTGTATATATAT [XGTACX_site3027] | 8.97 ± 0.25 |
| TTTTTTTTTTTTTTTTATTTATATATATATATATAT [CACACA_negctrl_site582] | 9.98 ± 0.23 |
| ATTTTTTTTATTTTTTCAATATATATATATATATAT [CACACA_negctrl_site1444] | 10.2 ± 0.19 |
| TACATATATAAAAAAACACACACATATATATATATA [CACACA_site8315] | 10.1 ± 0.46 |
| ATATATATATATATATGTACACACATCAATCATATT [XGTACX_site4005] | 10.2 ± 0.54 |
| AATAAATACACATACACACACGACGCTAGTATATGT [CACACA_site6627] | 8.29 ± 0.4 |

— the supplement of paper PMC11417369
